In article PMC4336329 (PLoS ONE, 2015):
About 2,200 (0.71%) of roughly 310,000 compounds showed an effect of 50% or more. The effect is printed as a negative number. Shown is part of a subset that was picked to be rich in strong results.

target: human ether-à-go-go-related gene (hERG) potassium channel (human, UniProt Q12809); test: primary screen, population patch clamp on CHO cells stably expressing hERG; higher = less effect of the substance
Method: Briefly, Chinese hamster ovary (CHO) cells stably expressing the hERG channel were dislodged from tissue culture flasks and dispensed into PPC plates. […] During the recording, background leak currents were estimated by a 100 ms step to -80 mV from an initial holding potential of -70 mV and subtracted from the subsequent current measurement. The campaign was conducted in two phases using slight differences in recording protocol. In the first phase, the initial voltage pulse used a 100 ms step to -30 mV from a holding potential of -70 mV, a 2 s conditioning step to +25 mV, and a 2 s test step to -30 mV. During the second phase of the screen, the potential during the conditioning step was raised to +45 mV. In both phases of the campaign, a secondary voltage pulse was applied using the same parameters as the second phase initial pulse. The initial and secondary pulses were applied in the absence of compound, and upon application of 1 μM and 10 μM test concentrations. Small molecule effects on hERG current density were quantified by […].

human ether-à-go-go-related gene (hERG) potassium channel, sequence (Q12809 whole entry, looked up): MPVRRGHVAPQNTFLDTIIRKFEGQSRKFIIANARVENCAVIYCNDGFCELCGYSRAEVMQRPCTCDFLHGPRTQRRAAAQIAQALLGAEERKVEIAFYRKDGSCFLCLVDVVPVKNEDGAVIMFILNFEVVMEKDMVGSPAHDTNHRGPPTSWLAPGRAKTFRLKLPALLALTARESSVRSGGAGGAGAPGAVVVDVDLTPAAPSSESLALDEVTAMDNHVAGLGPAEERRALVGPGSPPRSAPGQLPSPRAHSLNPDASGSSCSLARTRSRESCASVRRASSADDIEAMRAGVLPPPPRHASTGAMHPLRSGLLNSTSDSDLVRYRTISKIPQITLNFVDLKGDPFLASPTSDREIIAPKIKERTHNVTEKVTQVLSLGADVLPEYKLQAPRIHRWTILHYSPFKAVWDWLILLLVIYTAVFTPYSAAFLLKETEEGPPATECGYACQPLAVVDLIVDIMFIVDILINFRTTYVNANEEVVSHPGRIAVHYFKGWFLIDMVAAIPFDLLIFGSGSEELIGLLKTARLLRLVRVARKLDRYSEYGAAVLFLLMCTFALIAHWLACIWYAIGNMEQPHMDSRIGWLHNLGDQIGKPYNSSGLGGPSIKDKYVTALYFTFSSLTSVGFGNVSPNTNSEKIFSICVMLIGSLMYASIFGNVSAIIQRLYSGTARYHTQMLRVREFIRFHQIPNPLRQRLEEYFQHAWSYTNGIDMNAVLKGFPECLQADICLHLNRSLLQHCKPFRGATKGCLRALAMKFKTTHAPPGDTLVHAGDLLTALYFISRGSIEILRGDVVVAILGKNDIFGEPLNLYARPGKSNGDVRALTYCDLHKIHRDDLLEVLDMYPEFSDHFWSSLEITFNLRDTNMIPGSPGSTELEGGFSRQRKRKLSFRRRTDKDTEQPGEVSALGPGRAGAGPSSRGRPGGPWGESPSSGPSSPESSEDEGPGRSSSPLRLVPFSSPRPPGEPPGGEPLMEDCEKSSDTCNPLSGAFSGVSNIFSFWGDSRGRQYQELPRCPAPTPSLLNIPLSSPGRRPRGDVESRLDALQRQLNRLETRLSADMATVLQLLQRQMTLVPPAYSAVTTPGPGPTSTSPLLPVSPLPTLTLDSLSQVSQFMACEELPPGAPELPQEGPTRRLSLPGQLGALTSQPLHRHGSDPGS

In order of falling “hERG current change (%, negative = inhibition) at 1uM” value:
1. CCCCNC(=O)/C=C/c1cccs1  24.3%
2. CN(C)/C=N/c1cc(=O)[nH]c(=O)n1CC1CC1  17.1%
3. Cc1c(C)c2cc(Cl)c(O)c(CN(C)C)c2oc1=O  15.4%
4. CC(=O)Nc1ccc(CN2CCC(n3nccc3NC(=O)CCc3ccccc3)CC2)cc1  11.7%
5. Cn1cc(S(=O)(=O)N2CCC(C(N)=O)CC2)c(=O)n(C)c1=O  11%
6. O=C(/C=C/c1ccc(-c2ccccc2)o1)c1ccccc1  10.1%
7. O=C(CCCN1C(=O)/C(=C/c2ccc3c(c2)OCO3)SC1=S)Nc1cccc(C(=O)O)c1  9.71%
8. CCOc1cccc(CN2CCC(n3nccc3NC(=O)CCCc3ccccc3)CC2)c1  9.19%
9. COc1ccc(CC(=O)NCC2CCCN(Cc3ccc(F)cc3F)C2)cc1 (centres unmarked)  8.71%
10. O=C(COc1ccccc1)N(Cc1ccco1)c1ccc(O)cc1  8.59%
11. Cc1ccc(-c2cc(-c3ccccc3)cc(-c3ccccc3)[n+]2-c2ccc(C(=O)O)cc2)cc1.[O-][Cl+3]([O-])([O-])[O-]  7.88%
12. Cc1ccc(-c2sc(C)nc2CC(=O)O)cc1  7.75%
13. C=C(C)C1CC=C(C)/C(=N/NC(=O)CCC(=O)Nc2ccccc2Cl)C1 (centres unmarked)  6.51%
14. COc1ccc(CC(=O)NCC2CCCN(Cc3ccc(OC)cc3F)C2)cc1 (centres unmarked)  6.22%
15. NS(=O)(=O)c1ccc(CCNC(=O)c2ccccc2F)cc1  4.79%
16. Cc1cc(C(=O)NN=C(Cc2ccccc2)Cc2ccccc2)c(C)o1  4.29%
17. O=C(NCC1CCCN(Cc2cccc(OCCO)c2)C1)c1ccc(F)cc1 (centres unmarked)  2.83%
18. O=C(CCOc1ccccc1)Nc1ccnn1C1CCN(Cc2ccccc2)CC1  2%
19. O=C(COC(=O)c1c[nH]c2ccccc12)Nc1ccc(F)cc1  -1.51%
20. CSCC[C@H](NC(=O)c1ccc(Cl)c(S(=O)(=O)N2CCCC2)c1)c1nc2ccccc2[nH]1  -1.71%
21. O=C(CCOc1ccccc1)Nc1ccnn1C1CCN(Cc2ccc(O)cc2)CC1  -3.76%
22. COc1ccc(-c2cc(N)n(S(=O)(=O)Cc3ccccc3)n2)c(OC)c1  -4.34%
23. CCOC(=O)c1[nH]c(C)c(C(=O)NCc2ccc(Cl)cc2)c1C  -4.65%
24. COc1cc(CN2CCC(n3nccc3NC(=O)CCCc3ccccc3)CC2)ccc1O  -5.54%
25. COc1ccc(NC(=S)N2CCNC(=O)C2CC(=O)Nc2cccc(Cl)c2C)cc1 (centres unmarked)  -5.98%
26. O=C(Nc1cnccn1)c1ccncc1  -8.03%
27. Cc1ccc(NC(=O)C(c2ccccc2)N2CCN(CC(=O)N3CCOCC3)CC2)cc1 (centres unmarked)  -8.48%
28. O=C(CCc1ccccc1)Nc1ccnn1C1CCN(Cc2ccc(OCCO)cc2)CC1  -9.11%
29. O=C(NCC1CCCN(Cc2ccc3nonc3c2)C1)c1ccc(F)cc1 (centres unmarked)  -13.9%
30. O=C(NCCc1nc2ccccc2[nH]1)/C(=C/c1ccc2c(c1)OCO2)NC(=O)c1ccccc1  -14.2%
31. O=C(Nc1ccc(F)cc1)C(c1ccccc1)N1CCN(CC(=O)N2CCOCC2)CC1 (centres unmarked)  -14.5%
32. COc1ccc(CN2CCC(n3nccc3NC(=O)CCOc3ccccc3)CC2)cc1C  -16.2%
33. CCOc1cc(CN2CCCC(CNC(=O)c3ccc(F)cc3)C2)ccc1OC (centres unmarked)  -17%
34. O=C(CCCc1ccccc1)Nc1ccnn1C1CCN(Cc2ccccc2)CC1  -18.8%
35. CSc1cccc(CN2CCCC(CNC(=O)c3ccc(F)cc3)C2)c1 (centres unmarked)  -19.1%
36. [O-][Cl+3]([O-])([O-])[O-].c1ccc(-c2cc(-c3ccccc3)[n+](-c3ccccc3)c(-c3ccccc3)c2)cc1  -27.7%
37. CCOc1ccccc1CN1CCC(n2nccc2NC(=O)CCCc2ccccc2)CC1  -29.2%
38. COc1cc(OC)cc(C(=O)NCC2CCCN(Cc3ccc(SC)cc3)C2)c1 (centres unmarked)  -34.6%
39. COc1ccccc1CN1CCC(n2nccc2NC(=O)CCCc2ccccc2)CC1  -42.7%
40. COc1ccc(CN2CCCC(CNC(=O)c3ccc(F)cc3)C2)c(C)c1C (centres unmarked)  -46.2%
41. O=C(NCCc1nc2ccccc2[nH]1)/C(=C/c1ccc2c(c1)OCO2)NC(=O)c1ccccc1Cl  -49.9%
42. COc1ccc(CN2CCCC(CNC(=O)c3ccc(F)cc3)C2)c(F)c1 (centres unmarked)  -50.4%
43. CCOc1ccc(CN2CCCC(CNC(=O)c3ccc(F)cc3)C2)cc1CO (centres unmarked)  -50.5%
44. O=C(CCOc1ccccc1)Nc1ccnn1C1CCN(CCc2ccccc2)CC1  -51.4%
45. COc1ccc(CN2CCCC(CNC(=O)c3ccc(F)cc3)C2)cc1OC (centres unmarked)  -54.3%
46. COc1cccc(CN2CCC(n3nccc3NC(=O)CCCc3ccccc3)CC2)c1O  -55.4%
47. CSc1ccc(CN2CCCC(CNC(=O)c3ccc(F)cc3)C2)cc1 (centres unmarked)  -59%
48. COc1ccc(CN2CCC(n3nccc3NC(=O)CCCc3ccccc3)CC2)cc1C  -67.3%
49. O=C(NCCc1nc2ccccc2[nH]1)/C(=C/c1ccc2c(c1)OCO2)NC(=O)c1ccc(Cl)cc1Cl  -73.9%
50. CCOc1ccccc1NC(=O)C(c1ccccc1)N1CCN(CC(=O)N2CCOCC2)CC1 (centres unmarked)  -79.7%
51. Cc1ccc(-c2cc(-c3ccccc3)cc(-c3ccccc3)[n+]2-c2ccccc2)cc1.[O-][Cl+3]([O-])([O-])[O-]  -80.4%
52. CC(C)Oc1ccc(CN2CCC(n3nccc3NC(=O)CCc3ccccc3)CC2)cc1  -86.3%
53. CCOc1ccc(CN2CCC(n3nccc3NC(=O)CCCc3ccccc3)CC2)cc1  -88.8%
